Compound activity from PubChem BioAssay.
RmlCD inh mix: mixture blocks RmlC and RmlD coupled enzyme activity; RmlC/RmlD coupled enzyme inhibition, 384-well mixture HTS; inhibition, % at 5.5 µM; 110,000 compounds, 0.39% hits; AID 1532; in the data active means inhibition above about 30%, passing the limit was not always enough; inconclusive means no clear call, values can overlap the other calls
HIV RNase H inh-1: inhibitors of HIV-1 reverse transcriptase RNase H | P04585 | RT-RNase H RNA/DNA duplex cleavage, fluorescence | inhibition, % at 10 µM | 65,000 compounds, 1.9% hits; in the data active means inhibition above about 50%
HIV RNase H inh-2: confirmation of HIV-1 reverse transcriptase RNase H inhibitors; shares compounds with HIV RNase H inh-1; Recombinant RT RNase H, fluorescent RNA/DNA duplex cleavage; inhibition, % at 10 µM; 1,000 compounds, 39% hits; AID 651; in the data active means inhibition above about 48%; inconclusive means no clear call, values can overlap the other calls
* marks the source's active call; other numbers are inactive results; ? = inconclusive; / = no result given. The sample as a whole holds a higher share of hits than the screen did.

SMILES | RmlCD inh mix | HIV RNase H inh-1 | others
COc1ccc2[nH]cc(CCN(C)C)c2c1 | -11 | -1
O=C(COc1ccccc1)Nc1nc(-c2ccc(S(=O)(=O)N3CCOCC3)cc2)cs1 | -1 | 66* | HIV RNase H inh-2=20
CN1CCCCc2c1[nH]c1ccccc1c2=O | 0 | 3
CCOc1cc(C2C(C#N)=C(N)SC(N)=C2C#N)ccc1OCCN1CCOCC1 | -4 | 87* | HIV RNase H inh-2=85*
CCN(CC)c1ccc(C=N/C(C#N)=C(\N)C#N)cc1 | 14 | 80* | HIV RNase H inh-2=45
CCN1CCc2c(sc(N)c2C#N)C1 | 8 | 15
CCC(C)(C)n1nnnc1C(c1cccnc1)N1CCN(c2cccc(C(F)(F)F)c2)CC1 (stereo unspecified) | 11 | /
CCc1c(C)nc(/N=C(/NC(=O)c2ccccc2)Nc2ccccc2OC)[nH]c1=O | / | 41
CCOC(=O)c1c(C)[nH]c(C(=O)COC(=O)CCC2CCCC2)c1C | -4 | /
COCCCn1c(SCC(=O)NCc2ccccc2)nc2ccccc2c1=O | -5 | /
O=C(O)c1cc(-c2ccco2)nc2ccc(Br)cc12 | -2 | 78* | HIV RNase H inh-2=8
CCn1c(SCC(=O)Nc2oc(-c3ccccc3)c(-c3ccccc3)c2C#N)nnc1-c1ccncc1 | 6 | /
COc1ccc(Oc2nc(Oc3ccc(OC)cc3)nc(Oc3ccc(OC)cc3)n2)cc1 | -21 | 57*
COCCNC(=O)c1c(N)n(Cc2ccco2)c2nc3ccccc3nc12 | 19 | /
COCCSc1ccccc1C(=O)Nc1cc(C)on1 | -3 | 80* | HIV RNase H inh-2=63*
COc1nc(Oc2ccc(C(=O)O)cc2)nc(Oc2ccc(C(=O)O)cc2)n1 | -6 | /
Cc1cccc(N2CCN(C(=O)Cn3sc4nc(C)cc(C)c4c3=O)CC2C)c1 (stereo unspecified) | -3 | 93* | HIV RNase H inh-2=56*
C=CCn1c(SCc2nc3ccccc3nc2C)nnc1-c1ccoc1C | 17 | 2
COC(=O)c1c(C)[nH]c(C(=O)CSc2ccc(Cl)cc2)c1C | 8 | /
Cc1cc(C)c(S(=O)(=O)N(C)CC(=O)NC2CCCC2)c(C)c1 | -12 | -1
Cn1cnnc1SCC(=O)Nc1ccccc1 | 5 | -5
CCOC(=O)c1c(N)sc2c1CCCC2 | 1 | 85* | HIV RNase H inh-2=-1
O=S(=O)(c1cccc(-c2cn3cccnc3n2)c1)N1CCCCCC1 | -25 | 47
CC(=O)NCCc1nc2ccccc2n1Cc1ccccc1 | -17 | -6
COC(=O)CSc1nc2c(c(=O)n(C)c(=O)n2C)n1CCC(C)C | -8 | 74* | HIV RNase H inh-2=24
SMILES | RmlCD inh mix | HIV RNase H inh-1 | others
O=C1CSC(c2ccncc2)N1Cc1ccco1 (stereo unspecified) | 5 | 2
N#CCc1nnc2n1-c1ccccc1CCC2 | -3 | -6
COc1ccc(NC(=O)C2=C(C)Nc3ncnn3C2c2ccccc2C(F)(F)F)c(OC)c1 (stereo unspecified) | 6 | 6
CCn1nnc(-c2ccccc2NC(=O)c2cnccn2)n1 | -7 | /
O=C1CCN(S(=O)(=O)c2ccccc2)CCN1CCOCc1ccc(Cl)cc1 | 13 | /
CCOc1ccc(C(=O)Nc2cc(C)c3c(=O)oc4ccccc4c3n2)cc1 | 10 | 65* | HIV RNase H inh-2=20
O=C(CCCn1c(=S)[nH]c2cc3c(cc2c1=O)OCO3)N1CCc2ccccc2C1 | -4 | -10
CC1CCCC(NC(=O)Nc2cccs2)C1C (stereo unspecified) | -3 | /
CCN1C(=O)N[C@@H](c2ccco2)C(C(=O)OC)=C1C | -9 | /
Cc1cc(C)c2c(=O)n(CC(=O)NCCCN3CCOCC3)sc2n1 | 16 | 90* | HIV RNase H inh-2=77*
O=S(=O)(NC1CCCC1)c1cccc(S(=O)(=O)N2CCC(n3nnc4ccccc43)CC2)c1 | 4 | 3
O=C(O)Cc1ccc2[nH]c3ccc(CC(=O)O)cc3c2c1 | 5 | 4
CCCCCCn1c(SCC(=O)OC)nc2c1c(=O)[nH]c(=O)n2C | 7 | 93* | HIV RNase H inh-2=66*
C/C=C/Cn1c(SC)nc2c1c(=O)[nH]c(=O)n2C | 12 | 77* | HIV RNase H inh-2=?
CCOC(=O)C1CCN(C(=O)Nc2ccc3nc(-c4ccco4)c(-c4ccco4)nc3c2)CC1 | 32 | /
COc1ccc2[nH]c3nc(SCc4nnc(-c5ccc(C)cc5)o4)nnc3c2c1 | 9 | 60* | HIV RNase H inh-2=8
CN(C)c1ccc(N=Cc2c(O)n(CCC3=CCCCC3)c(=O)[nH]c2=O)cc1 | -14 | 58* | HIV RNase H inh-2=51*
COC(=O)C(CC(C)C)N1CCC(=O)c2ccccc2S1(=O)=O (stereo unspecified) | 0 | /
CC(C)CC(C(=O)Nc1oc(-c2ccco2)c(-c2ccco2)c1C#N)N1C(=O)c2ccccc2C1=O (stereo unspecified) | 10 | 62*
O=C(CSc1nnc2sc3ccccc3n12)NCc1ccc2c(c1)OCO2 | 6 | -8
CSc1nc2ccc(NS(=O)(=O)c3ccc4c(c3)OCCO4)cc2s1 | 12 | -21
COc1ccc(OCC(=O)Nc2cccc(-c3nc4ccccc4o3)c2)cc1 | 0 | 9
COCCn1c(COC)nc2ccccc21 | 11 | -22
CCCCSc1nc2c(cnn2-c2ccc(F)cc2)c(=O)[nH]1 | -2 | -4
CCOC(=O)c1c(C)[nH]c(C(=O)CSc2nc3ccccc3o2)c1C | 4 | 90* | HIV RNase H inh-2=69*
SMILES | RmlCD inh mix | HIV RNase H inh-1 | others
Cc1sc(NC(=O)c2oc3ccccc3c2C)c(C#N)c1C | 4 | 57* | HIV RNase H inh-2=83*
COCOc1ccc(-c2oc3c(C/C=C(\C)CCC=C(C)C)ccc(O)c3c(=O)c2OCOC)c(OCOC)c1 | -11 | /
N#Cc1c(NC(=O)c2ccncc2)sc2c1CCC2 | 15 | 64* | HIV RNase H inh-2=25
COc1ccc(OC)c(S(=O)(=O)Nc2ccc(O)c3ccccc23)c1 | -11 | 83* | HIV RNase H inh-2=?
COc1ccc(-c2nnc3sc(-c4c(OC)cccc4OC)nn23)cc1 | / | 2
CCOC(=O)c1cc(-c2nnc(SCC(=O)Nc3ccc(F)cc3)o2)c(C)nc1C | -7 | 70* | HIV RNase H inh-2=2
COc1ccc([C@@]2(O)c3c(ccc(CC=C(C)C)c3O)NC(=O)[C@@H]2OC)cc1 | 5 | /
Cc1cc2c(s1)CCCCC(=O)N2 | -6 | -13
O=C(Cn1c(=O)oc2cc(S(=O)(=O)N3CCCCCC3)ccc21)NC1CCCCCCC1 | -8 | 26
Cc1cc(NC(=O)CSc2nc(C3CCCCC3)nc3ccccc23)no1 | -8 | 9
CCCCCCn1c(SCC(C)C)nc2c1c(=O)[nH]c(=O)n2C | 142 | 8
CCc1cc2c(-c3ccccc3)cc(=O)oc2c(CN2CCOCC2)c1O | -6 | -15
Cc1ccc(C)c(Cn2c(=O)n(CCCC(=O)NCc3ccco3)c(=O)c3sccc32)c1 | 6 | /
O=C1C(Cl)=C(N2CCOCC2)C(=O)N1c1ccccc1Cl | -8 | 70* | HIV RNase H inh-2=27
CN1CCN(C2=C(Cl)C(=O)N(c3cccc(Cl)c3)C2=O)CC1 | 1 | 70* | HIV RNase H inh-2=17
CCCc1cc(=O)oc2cc(C)c(CN3CCCC3)c(O)c12 | / | 27
COc1ccc(NC(=O)c2cc(-c3cc(C)ccc3O)n[nH]2)cc1Cl | 5 | 51* | HIV RNase H inh-2=5
CCn1ncc(C2=NOC(C(=O)NCc3ccc(OC)cc3)C2)c1C (stereo unspecified) | 10 | -11
